From the supplement of paper PMC6555819

Legend:
Assay in all cases: PBM binding z-score (relative to random genomic background probes); higher = stronger binding; sequences stand for … in GC…GCGATTGACAGCGTAGAATGAAGG
[1] = system: FXR:RXRa (NR concentration 270 nM, RXRa partner concentration 90 nM)
How it was run: (§1)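 Ligand-free nuclear receptor dimers were bound for 1 h to custom Agilent 4×180K protein-binding microarrays. Detection used antibodies against each partner (one per run). Binding z-scores rest on regression-normalized fluorescence, with random background probes as the reference.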

[2] = system: LXRa:RXRa (NR concentration 270 nM, RXRa partner concentration 90 nM)
How it was run: as §1

[3] = system: LXRa homodimer (NR concentration 270 nM)
How it was run: as §1

[4] = system: LXRb:RXRa (NR concentration 270 nM, RXRa partner concentration 90 nM)
How it was run: as §1

[5] = system: LXRb homodimer (NR concentration 270 nM)
How it was run: as §1

[6] = system: PPARa:RXRa (NR concentration 270 nM, RXRa partner concentration 90 nM)
How it was run: as §1

[7] = system: PPARg:RXRa (NR concentration 180 nM, RXRa partner concentration 90 nM)
How it was run: as §1

[8] = system: PPARg:RXRa 270nM:90nM, anti-RXR (NR concentration 270 nM, RXRa partner concentration 90 nM)
How it was run: as §1

[9] = system: PPARg:RXRa 30nM:10nM, anti-RXR (NR concentration 30 nM, RXRa partner concentration 10 nM)
How it was run: as §1

[10] = system: PPARg:RXRa 90nM:30nM, anti-RXR (NR concentration 90 nM, RXRa partner concentration 30 nM)
How it was run: as §1

[11] = system: PPARg:RXRa DBDmut IVT, anti-RXR (DBD mutation: RXRa K156A/R161A, NR concentration 270 nM, RXRa partner concentration 90 nM)
How it was run: as §1

[12] = system: PPARg:RXRa IVT, anti-PPARg (NR concentration 270 nM, RXRa partner concentration 90 nM)
How it was run: as §1

[13] = system: PPARg DBDmut:RXRa IVT, anti-PPARg (DBD mutation: PPARg1 K132A/R137A, NR concentration 270 nM, RXRa partner concentration 90 nM)
How it was run: as §1

[14] = system: PPARg DBDmut IVT, anti-PPARg (DBD mutation: PPARg1 K132A/R137A, NR concentration 270 nM)
How it was run: as §1

[15] = system: PPARg homodimer (NR concentration 180 nM)
How it was run: as §1

[16] = system: PXR:RXRa (NR concentration 270 nM, RXRa partner concentration 90 nM)
How it was run: as §1

[17] = system: PXR homodimer (NR concentration 270 nM)
How it was run: as §1

[18] = system: RARa:RXR (NR concentration 270 nM, RXRa partner concentration 90 nM)
How it was run: as §1

[19] = system: RARa homodimer (NR concentration 270 nM)
How it was run: as §1

[20] = system: RARb:RXRa (NR concentration 270 nM, RXRa partner concentration 90 nM)
How it was run: as §1

Sequence | PBM binding z-score [1] | PBM binding z-score [2] | PBM binding z-score [3] | PBM binding z-score [4] | PBM binding z-score [5] | PBM binding z-score [6] | PBM binding z-score [7] | PBM binding z-score [8] | PBM binding z-score [9] | PBM binding z-score [10] | PBM binding z-score [11] | PBM binding z-score [12] | PBM binding z-score [13] | PBM binding z-score [14] | PBM binding z-score [15] | PBM binding z-score [16] | PBM binding z-score [17] | PBM binding z-score [18] | PBM binding z-score [19] | PBM binding z-score [20]
CAAACTAGGTCACCGGAAGCTCAAAGTCCGCATG | 4.54 | 2.93 | 0.559 | 2.24 | 0.297 | 5.45 | 9.51 | 7.22 | 5.15 | 7.39 | 8.73 | 9.13 | 6.78 | 2.89 | 2.58 | 1.9 | 0.365 | 3.19 | 1.19 | 4.38
CGAACTAGGTCATCCGGGACAGTGAATACATTGA | 4.46 | 2.66 | 0.565 | 2.05 | 0.166 | 5.08 | 8.08 | 6.28 | 3.97 | 5.8 | 8.35 | 8.45 | 3.68 | 1.68 | 1.84 | 1.8 | 0.618 | 2.4 | 0.0887 | 4.09
CGTCCAAGGTAATAGGAGGTCAGTGAAGACAGAT | 1.29 | 5.47 | 3.58 | 2.99 | -0.518 | 2.14 | 0.506 | 0.791 | -0.301 | 0.264 | 0.553 | 1.63 | 0.188 | -0.16 | 1.61 | 2.8 | 0.938 | 2.15 | 1.12 | 2.23
TGATTGAGGTTAAAGATCAGGGAACGTGGCGTCG | 3.41 | 2.42 | 0.0848 | 1.85 | 0.589 | 4.47 | 5.23 | 5.82 | 4.22 | 5.94 | 1.62 | 3.15 | 1.39 | 1.52 | 0.865 | 1.96 | 0.148 | 2.95 | 0.729 | 2.24
ATATGTAGGTTAGCTGGGGTCATGCAGACTAGGC | 4.32 | 5.63 | 1.92 | 4.51 | 0.764 | 5.44 | 6.19 | 5.5 | 3.22 | 5.13 | 6.73 | 6.58 | 3.11 | 1.46 | 3.23 | 6.14 | 2.18 | 5.87 | 1.4 | 3.44
CCTACTGGGCCATTCAAAGGTCATTGATCATATG | 3.24 | 4.61 | 6.31 | 4.29 | 0.576 | 4.43 | 3.07 | 4.03 | 1.44 | 3.35 | 4.67 | 4.81 | -0.127 | -0.542 | 2.61 | 5 | 2.28 | 5.19 | 0.686 | 3.72
CCTACTGGGCCACAAAAGGTCATTGATTCAGTGA | 3.28 | 5.83 | 5.25 | 4.37 | 0.347 | 4.79 | 4.35 | 4.41 | 1.88 | 3.74 | 5.38 | 5.41 | 0.516 | 0.121 | 2.8 | 5.02 | 1.16 | 4.9 | 0.618 | 3.95
TAACCTAGGTCAGATCGGGCCAGTATACGCTATA | 2.84 | 2.52 | 0.693 | 1.64 | 0.561 | 2.29 | 1.87 | 2.06 | 0.906 | 1.62 | 1.82 | 3.4 | 0.884 | -0.00517 | 1.09 | 1.54 | -0.137 | 1.38 | -0.0765 | 3.32
